70 compounds from PubChem BioAssay AID590 (National Center for Advancing Translational Sciences (NCATS), 2007) can be followed below.

Out of some 59,000 compounds screened, about 6,500 (11%) were called active. Not shown: some 15% with an inconclusive outcome. No stated cut-off is given here; in the data, active means max dye-equivalent concentration above about 10 nM; inconclusive means mostly about 1.1 nM to 9.6 nM; inactive means weaker than that. Only a selection was taken, and actives are over-represented in it overall.

This assay in a line: qHTS Assay for Spectroscopic Profiling in A350 Spectral Region. The settings on record: Compound autofluorescence, 340/450 nm, Alexa 350 dye-equivalents; hits give high values. (In general: Quantitative high-throughput screening tests each substance at several concentrations.)
Consider `CCC1SC2=NCCN2C1(O)c1ccc(Cl)cc1` (stereo not given), for which the max dye-equivalent concentration result is “inactive”.

On to `COc1cc2cc(CN(CCN3CCCC3)C(=O)Nc3ccccc3Cl)c(=O)[nH]c2cc1OC`, for which the max dye-equivalent concentration was 310 nM (active).

Turning to `COCCn1nnnc1C(c1ccccc1Cl)N1CCN(c2ccccc2OC)CC1` (stereo not given), the max dye-equivalent concentration result was “inactive”.

For `Cc1cc(C)c2[nH]c(=O)c(C(c3nnnn3Cc3ccc4c(c3)OCO4)N3CCCC3)cc2c1` (stereo not given), the max dye-equivalent concentration entry was “inactive”.

Regarding `O=S1(=O)CCN2C(=N1)SC1=C2CCN(Cc2ccccc2)C1`, the max dye-equivalent concentration result was “inactive”.

For the compound `O=c1c(F)cn(C2CCCO2)c(=O)n1Cc1ccccc1Cl` (stereo not given), the max dye-equivalent concentration result is “inactive”.

For `O=c1nc(N2CCOCC2)nc2n1CCO2`, the max dye-equivalent concentration entry was “inactive”.

Consider `C=CCn1c(CC(=O)Nc2cccc(OC)c2)nnc1SCC(=O)NC1CCCCC1`, for which the max dye-equivalent concentration result is “inactive”.

For the compound `COc1ccc2[nH]cc(CCNc3ncnc4ccc(-c5ccc(C(=O)N(C)C)cc5)cc34)c2c1`, the max dye-equivalent concentration result was “inactive”.

Consider `CCOC(=O)N1CCN(C(=O)c2cc3c(ccc4ccccc43)oc2=O)CC1`, for which the max dye-equivalent concentration was 1700 nM (active).

As to `CCN(CC)c1ccc(C(=O)OCC(=O)c2ccco2)cc1`, the max dye-equivalent concentration result is “inactive”.

For the compound `CCOc1cc(C2C(C(=O)OC)=CN(C3CCCC3)C=C2C(=O)OC)cc(Br)c1O`, the max dye-equivalent concentration was 230 nM (active).

On to `COc1cc(C(=O)N(Cc2ccc(N(C)C)cc2)C2CCS(=O)(=O)C2)cc(OC)c1OC` (stereo not given), for which the max dye-equivalent concentration entry was “inactive”.

As to `CN1CCN(C(=O)C2C3C=CC(C3)C2C(=O)O)CC1` (stereo not given), the max dye-equivalent concentration entry was “inactive”.

As to `COc1ccc(-c2cc3ccc(OCc4nn[nH]n4)cc3oc2=O)cc1`, the max dye-equivalent concentration was 11000 nM (active).

As to `CN1C(=O)C[C@H](c2ccccc2)C1=O`, the max dye-equivalent concentration result is “inactive”.

As to `O=C1c2ccccc2C(=O)N1CCCSc1ccccc1`, the max dye-equivalent concentration result is “inactive”.

Consider `O=C(CCOc1ccccc1)NCc1ccccc1`, for which the max dye-equivalent concentration result was “inactive”.

For the compound `CCOc1cccc(/C(O)=C2/C(=O)C(=O)N(CCOC)C2c2ccncc2)c1` (stereo not given), the max dye-equivalent concentration entry was “inactive”.

As to `c1ccc(-n2ncc3c(N4CCCC4)ncnc32)cc1`, the max dye-equivalent concentration entry was “inactive”.

Consider `CCN(CC)CCCNC(=O)c1cc(-c2cccc(Cl)c2)on1`, for which the max dye-equivalent concentration entry is “inactive”.

Take `CC(=O)Nc1ccc(NC(=O)CN2CCCC(C)C2)c(Cl)c1` (stereo not given): the max dye-equivalent concentration entry is “inactive”.

As to `CCCn1c(=O)c2[nH]c(C3CCCC3)nc2n(CCC)c1=O`, the max dye-equivalent concentration entry was “inactive”.

As to `CCOc1ccc(Nc2oc(Cc3ccccc3)nc2C#N)cc1`, the max dye-equivalent concentration entry was “inactive”.

For the compound `CC1(C)Cc2ccccc2-c2nc(CN3CCOCC3)[nH]c(=O)c21`, the max dye-equivalent concentration result was “inactive”.

Consider `Cc1c(NC(=O)c2coc(=O)c(Br)c2)c(=O)n(-c2ccccc2)n1C`, for which the max dye-equivalent concentration is 220 nM (active).

In the case of `CCC(=O)Nc1ccc(C(=O)Nc2ccc3c(c2)C(=O)N(CC2CCCO2)C3=O)cc1` (stereo not given), the max dye-equivalent concentration is 150 nM (active).

For `Cc1cc(C)n(C(=O)c2ccc(S(=O)(=O)N3CCCC3)cc2)n1`, the max dye-equivalent concentration result was “inactive”.

As to `CCc1ccc(-c2nnn(Cc3nn[nH]n3)n2)cc1`, the max dye-equivalent concentration entry was “inactive”.

For `Cc1cc(=O)[nH]c(SCc2cc(Cl)ccc2OC(F)F)n1`, the max dye-equivalent concentration result was “inactive”.

With `CCCC1C(c2ccccc2)C(C#N)(C#N)C2(C#N)CC1(N)NC2=O` (stereo not given), the max dye-equivalent concentration entry was “inactive”.

Turning to `CCOc1ccc(NS(=O)(=O)c2ccc(OCC(=O)NCCCOC)cc2)cc1`, the max dye-equivalent concentration result was “inactive”.

Consider `CC(=O)NC(C)c1nc2ccccc2n1Cc1ccccc1F` (stereo not given), for which the max dye-equivalent concentration result was “inactive”.

Regarding `Cc1cccc(CNc2cc(-c3ccccc3Cl)ncn2)c1`, the max dye-equivalent concentration entry was “inactive”.

`Cc1ccsc1CNn1cnnc1SCc1ccccc1F`: the max dye-equivalent concentration result is “inactive”.

With `CCCn1c(SCC(=O)Nc2c(C)cccc2C)nnc1C(C)C`, the max dye-equivalent concentration entry was “inactive”.

In the case of `O=C(Nc1cccc(-c2nnc(-c3ccccc3)o2)c1)C1CCCO1` (stereo not given), the max dye-equivalent concentration result was “inactive”.

With `Cc1ccc2nc(NCCCNC(=O)c3cnccn3)c(C#N)cc2c1`, the max dye-equivalent concentration was 220 nM (active).

As for `Cc1noc(C)c1C(=O)OCC(=O)/C=C1\N(C)c2ccccc2C1(C)C`, the max dye-equivalent concentration was 210 nM (active).

For the compound `Cc1cc(OCC(=O)O)c(Cl)cc1Cl`, the max dye-equivalent concentration result is “inactive”.

As to `Cc1ccc(C(=O)NC2CC(C)(C)NC(C)(C)C2)c(C)c1`, the max dye-equivalent concentration entry is “inactive”.

`COCCNC(=O)c1snc2ccc(Cl)cc12`: the max dye-equivalent concentration is 46 nM (active).

For `Nc1cc(=O)nc(SCc2ccccc2)n1Cc1ccco1`, the max dye-equivalent concentration entry is “inactive”.

For the compound `CCOc1ccc(NC(=O)N2CCN(CC)CC2)cc1`, the max dye-equivalent concentration result was “inactive”.

`N#Cc1c2c(c(-c3ccccc3)[nH]c1=O)CCCC2`: the max dye-equivalent concentration was 20 nM (active).

Consider `CC(C)Cc1nc(N2CCOCC2)c(C#N)c2c1CCC2`, for which the max dye-equivalent concentration was 62 nM (active).

For the compound `CC(=O)Nc1ccc(-c2cn3cccnc3n2)cc1`, the max dye-equivalent concentration is 6300 nM (active).

For the compound `Cc1oc2nc(SCC(=O)NCc3cccnc3)nc(N)c2c1C`, the max dye-equivalent concentration entry was “inactive”.

Regarding `Cc1ccc2nc(S(=O)(=O)O)[nH]c2c1`, the max dye-equivalent concentration entry was “inactive”.

On to `CCn1cc(C(=O)N2CCN(Cc3ccc4c(c3)OCO4)CC2)c2cc(OC)c(OC)cc2c1=O`, for which the max dye-equivalent concentration entry is “inactive”.

Turning to `O=C(OC1CCOC1=O)c1ccc(-c2nc3ccccc3s2)s1` (stereo not given), the max dye-equivalent concentration is 1100 nM (active).

As for `CCC(=O)Nc1ccc(C(=O)CSc2nnc(CNc3ccc(Cl)cc3)o2)cc1OC`, the max dye-equivalent concentration entry is “inactive”.

Take `COc1ccccc1CNC(=O)C1CCN(c2nc3ccccc3o2)CC1`: the max dye-equivalent concentration result was “inactive”.

On to `CCCn1c(C(O)c2cc(OC)ccc2OC)nc2ccccc21` (stereo not given), for which the max dye-equivalent concentration result is “inactive”.

As to `CCn1c(SCC(=O)Nc2ccc3c(c2)OCCO3)nc2c(c1=O)SC(C)C2` (stereo not given), the max dye-equivalent concentration result is “inactive”.

For `Cc1ccc(-n2nc3cc(Cl)c(NC(=O)c4ccco4)cc3n2)cc1`, the max dye-equivalent concentration was 52 nM (active).

Regarding `Cc1cc(C)cc(OCc2nnc(SCC(=O)OC3CCCCC3)o2)c1`, the max dye-equivalent concentration entry was “inactive”.

On to `O=S(=O)(NCc1ccccn1)c1ccc(Br)s1`, for which the max dye-equivalent concentration result was “inactive”.

On to `CCOC(=O)c1cc2n(c1C)-c1ccccc1C2=O`, for which the max dye-equivalent concentration entry is “inactive”.

Consider `COc1ccc(-c2cc(C(=O)NC(C(=O)O)C(C)C)c(C)o2)cc1OC` (stereo not given), for which the max dye-equivalent concentration result was “inactive”.

In the case of `O=c1cc(-c2ccc(O)c(O)c2)oc2cccc(O)c12`, the max dye-equivalent concentration result was “inactive”.

As to `O=C(Cn1nc(C(F)(F)F)c2c1CCC2)NCc1ccc(F)cc1`, the max dye-equivalent concentration result was “inactive”.

As to `Cn1c(SCC(=O)OC2CCCCC2)nnc1-c1ccc(S(=O)(=O)N2CCCC2)cc1`, the max dye-equivalent concentration entry was “inactive”.

In the case of `Cn1cc(-c2nc3cnc(N4CCNCC4)nc3n(CCC#N)c2=O)c2ccccc21`, the max dye-equivalent concentration result is “inactive”.

As to `CN1CCN(Cc2nc3c(c(=O)n(C)c(=O)n3C)n2Cc2cccc3ccccc23)CC1`, the max dye-equivalent concentration entry was “inactive”.

For the compound `CCOC(=O)c1c(C)c(C(=O)NCCc2ccc(S(N)(=O)=O)cc2)c(C)n1CC`, the max dye-equivalent concentration result was “inactive”.

In the case of `c1ccc(CCn2nnnc2CN2CCN(C3CCCC3)CC2)cc1`, the max dye-equivalent concentration result is “inactive”.

`COc1ccc(Cc2nnc(NC(=O)Cc3cccs3)s2)cc1`: the max dye-equivalent concentration entry is “inactive”.

For the compound `CCCOc1ccc(NC(=O)C2CCCNC2=O)cc1` (stereo not given), the max dye-equivalent concentration entry was “inactive”.

In the case of `O=C(c1cnccn1)N1CCC2(CCN(Cc3cc(C(F)(F)F)cc(C(F)(F)F)c3)CC2)CC1`, the max dye-equivalent concentration result is “inactive”.
